From PubChem BioAssay (EPA / NIEHS)
Records with an inconclusive call do not appear. Activity calls are given as the source filed them. Rule for the calls, unless noted: active = hit-call score of the fitted dose curve at least 0.9, where 1 is the maximum; inactive = score below 0.9.

What was measured:
THRA (gene 7067) = THRA (gene 7067) (UniProt P10827); test: TOX21_TRA_COA_Agonist_Followup_ratio: Tox21 Thyroid Hormone Receptor alpha Agonism through Coactivator Recruitment Follow-Up Assay, Ratio (AID 2283948)
How it was run: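 Cell-free TR-FRET coactivator recruitment: GST-tagged TRα LBD (2.5 nM) with 0.10% BSA was incubated with compound, then fluorescein-SRC-2 peptide (200 nM) and Tb-anti-GST antibody (2 nM) added. 520:495 nm ratio normalized to DMSO (0%) and T3 (100%).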

THRB (gene 7068) [1] = molecular target: THRB (gene 7068) (UniProt P10828); test: TOX21_TRB_BLA_Agonist_Followup_ratio: Tox21 Thyroid Hormone Receptor beta Agonism Beta-lactamase (BLA) Follow-Up Assay, Ratio (AID 2283954; active = hit-call score of the fitted dose curve at least 0.9, where 1 is the maximum)
How it was run: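 Agonist mode: compounds (11-point, triplicate) incubated 18 h with HEK293T cells carrying GAL4-DBD/human TRβ-LBD and UAS-β-lactamase. Blue/green (460/530 nm) FRET ratio read after 2 h CCF4-AM loading; CellTiter-Glo viability run in the same plates.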

THRB (gene 7068) [2] = molecular target: THRB (gene 7068) (UniProt P10828); test: TOX21_TRB_COA_Agonist_Followup_ratio: Tox21 Thyroid Hormone Receptor beta Agonism through Coactivator Recruitment Follow-Up Assay, Ratio (AID 2283963)
How it was run: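 GST-TRb LBD 5.0 nM + 0.10% BSA + cpd; add fluorescein-SRC-2 200 nM / Tb anti-GST Ab 2 nM; TR-FRET ex 340, em 520:495; norm DMSO 0%, T3 100%.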

[3] = molecular target: Retinoic acid receptor RXR-alpha (Homo sapiens) (UniProt P19793); test: TOX21_TR_RXR_BLA_Agonist_Followup_ratio: Tox21 Thyroid Hormone Receptor beta Retinoid X Receptor alpha (RXRa) Agonism Beta-lactamase (BLA) Follow-Up Assay, Ratio (AID 2283968; active = hit-call score of the fitted dose curve at least 0.9, where 1 is the maximum)
How it was run: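 Agonism is scored as an increase in the 460:530 nm beta-lactamase substrate ratio over DMSO in RXRa-UAS-bla HEK293T cells exposed for 16 h to 11 compound concentrations.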

[4] = TOX21_TR_RXR_BLA_Agonist_Followup_viability: Viability Assessment in the Tox21 Thyroid Hormone Receptor beta Retinoid X Receptor alpha (RXRa) Agonism Beta-lactamase (BLA) Follow-Up Assay (AID 2283970; active = hit-call score of the fitted dose curve at least 0.9, where 1 is the maximum)
How it was run: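 Luminescent ATP read (CellTiter-Glo) after 16h exposure of RXRa-UAS-bla HEK293T cells at 37C/5% CO2. Activity normalized to DMSO; signal loss scored as reduced viability.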

[5] = CCTE_Harrill_HTTr_Viability_DMEM_6hr: (Pilot) CCTE's 6-hour Cell Viability Assessment for the High-Throughput Transcriptomics (HTTr) Platform, in MCF-7 cells cultured in DMEM + 10% fetal bovine serum, Harrill Lab (AID 2283973)
How it was run: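 Propidium iodide uptake imaged by high-content analysis after six hours of chemical treatment in an eight-concentration series. Cells: MCF-7 grown in DMEM with 10% fetal bovine serum; DMSO as baseline.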

[6] = CCTE_Harrill_HTTr_Viability_DMEM_12hr: (Pilot) CCTE's 12-hour Cell Viability Assessment for the High-Throughput Transcriptomics (HTTr) Platform, in MCF-7 cells cultured in DMEM + 10% fetal bovine serum, Harrill Lab (AID 2283974)
How it was run: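 Propidium iodide dye exclusion imaged by high-content microscopy after 12 h chemical exposure (eight concentrations) of MCF-7 cells grown in DMEM plus 10% FBS; values fitted in both directions relative to DMSO.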

[7] = CCTE_Harrill_HTTr_Viability_DMEM_24hr: (Pilot) CCTE's 24-hour Cell Viability Assessment for the High-Throughput Transcriptomics (HTTr) Platform, in MCF-7 cells cultured in DMEM + 10% fetal bovine serum, Harrill Lab (AID 2283975)
How it was run: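 Pilot study: propidium iodide dye exclusion, imaged by high content microscopy, after 24 h compound exposure (eight concentrations) in MCF-7 cultured in DMEM + 10% fetal bovine serum; DMSO served as negative control and baseline.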

[8] = CCTE_Harrill_HTTr_Viability_PRF_DMEM_6hr: (Pilot) CCTE's 6-hour Cell Viability Assessment for the High-Throughput Transcriptomics (HTTr) Platform, in MCF-7 cells cultured phenol red-free DMEM + 10% charcoal-stripped fetal bovine serum, Harrill Lab (AID 2283976)
How it was run: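 Membrane integrity by high-content imaging of propidium iodide uptake, six hours after dosing with eight concentrations. Cells: MCF-7 grown in phenol red-free DMEM plus 10% charcoal-stripped serum; DMSO serves as baseline for bidirectional fits.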

[9] = CCTE_Harrill_HTTr_Viability_PRF_DMEM_12hr: (Pilot) CCTE's 12-hour Cell Viability Assessment for the High-Throughput Transcriptomics (HTTr) Platform, in MCF-7 cells cultured in phenol red-free DMEM + 10% charcoal-stripped fetal bovine serum, Harrill Lab (AID 2283977)
How it was run: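 Membrane integrity was scored via propidium iodide dye exclusion imaging, fitted in both directions relative to DMSO. Compounds ran as eight-point dilutions for 12 hours on MCF-7 grown in phenol red-free DMEM plus 10% charcoal-stripped serum.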

[10] = CCTE_Harrill_HTTr_Viability_PRF_DMEM_24hr: (Pilot) CCTE's 24-hour Cell Viability Assessment for the High-Throughput Transcriptomics (HTTr) Platform, in MCF-7 cells cultured in phenol red-free DMEM + 10% charcoal-stripped fetal bovine serum, Harrill Lab (AID 2283980)
How it was run: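 Propidium iodide exclusion imaged at 24 h after dosing scores viability; cells were MCF-7 grown in phenol red-free DMEM plus 10% charcoal-stripped serum, tested in eight concentrations, fitted in both directions against DMSO.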

[11] = CCTE_Harrill_HTTr_Apoptosis_DMEM_6hr: (Pilot) CCTE's 6-hour Apoptosis Assessment for the High-Throughput Transcriptomics (HTTr) Platform, in MCF-7 cells cultured in DMEM + 10% fetal bovine serum, Harrill Lab (AID 2283981)
How it was run: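 MCF-7 cells grown in DMEM + 10% FBS were exposed for 6 hours to an eight-point dilution series. CellEvent Caspase 3/7 Green signal was imaged; activity fitted bidirectionally against DMSO.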

[12] = CCTE_Harrill_HTTr_Apoptosis_DMEM_12hr: (Pilot) CCTE's 12-hour Apoptosis Assessment for the High-Throughput Transcriptomics (HTTr) Platform, in MCF-7 cells cultured in DMEM + 10% fetal bovine serum, Harrill Lab (AID 2283982)
How it was run: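 Caspase-3/7 activity was measured by high-content imaging (CellEvent Caspase 3/7 Green) after a 12-hour exposure of MCF-7 cells grown in DMEM with 10% FBS. Eight-point concentration series, fitted bidirectionally against vehicle.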

[13] = CCTE_Harrill_HTTr_Apoptosis_DMEM_24hr: (Pilot) CCTE's 24-hour Apoptosis Assessment for the High-Throughput Transcriptomics (HTTr) Platform, in MCF-7 cells cultured in DMEM + 10% fetal bovine serum, Harrill Lab (AID 2283983)
How it was run: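 Caspase-3/7 activity read by high-content imaging (CellEvent Green reagent) 24 h after dosing. MCF-7 cells grown in DMEM with 10% FBS received an eight-point concentration series; fits were bidirectional versus DMSO.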

[14] = CCTE_Harrill_HTTr_Apoptosis_PRF_DMEM_6hr: (Pilot) CCTE's 6-hour Apoptosis Assessment for the High-Throughput Transcriptomics (HTTr) Platform, in MCF-7 cells cultured phenol red-free DMEM + 10% charcoal-stripped fetal bovine serum, Harrill Lab (AID 2283984)
How it was run: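 Caspase-3/7 activity (CellEvent Green) read by high-content imaging 6 h after dosing, eight concentrations. Cells: MCF-7, phenol red-free DMEM with 10% charcoal-stripped serum. Curves fit both directions against DMSO.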

[15] = CCTE_Harrill_HTTr_Apoptosis_PRF_DMEM_24hr: (Pilot) CCTE's 24-hour Apoptosis Assessment for the High-Throughput Transcriptomics (HTTr) Platform, in MCF-7 cells cultured in phenol red-free DMEM + 10% charcoal-stripped fetal bovine serum, Harrill Lab (AID 2283986)
How it was run: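 Eight concentrations tested for 24 h on MCF-7 grown in charcoal-stripped serum, phenol red-free DMEM. High content imaging of CellEvent Caspase 3/7 Green signal gives apoptosis read-out, fitted both ways relative to DMSO.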

[16] = molecular target: Thyroid hormone receptor alpha (Rattus norvegicus) + Thyroid hormone receptor beta (Rattus norvegicus) (UniProt P18113+P63059); test: TOX21_TR_LUC_GH3_Antagonist_Followup: Tox21 GH3 Thyroid Hormone Receptor Antagonism Luciferase Follow-Up Assay (AID 2283942; active = hit-call score of the fitted dose curve at least 0.9, where 1 is the maximum)
How it was run: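 Luminescence read-out (ONE-Glo, 30 min at room temperature) in GH3 reporter cells challenged with 1.0 nM T3 final. Compounds ran at 92 uM to 5nM over 15 concentrations for 24 h; DMSO served as negative control and baseline.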

[17] = TOX21_TRB_BLA_Antagonist_Followup_viability: Viability Assessment in the Tox21 Thyroid Hormone Receptor beta Antagonism Beta-lactamase (BLA) Follow-Up Assay (AID 2283961; active = hit-call score of the fitted dose curve at least 0.9, where 1 is the maximum)
How it was run: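 ATP-based CellTiter-Glo luminescence (30 min, room temperature) run in the same wells as the TRβ-bla readout. Cells: GeneBLAzer HEK293T expressing GAL4-TRβ LBD, exposed 18 h at 37C to compounds at 11 concentrations in triplicate, stripped-serum medium.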

[18] = molecular target: Retinoic acid receptor RXR-alpha (Homo sapiens) (UniProt P19793); test: TOX21_TR_RXR_BLA_Antagonist_Followup_ratio: Tox21 Thyroid Hormone Receptor beta Retinoid X Receptor alpha (RXRa) Antagonism Beta-lactamase (BLA) Follow-Up Assay, Ratio (AID 2283972; active = hit-call score of the fitted dose curve at least 0.9, where 1 is the maximum)
How it was run: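 After 5 h attachment at 37C, HEK293T RXRa-bla cells (2,500/well, 2% charcoal-stripped FBS, no phenol red) received compounds at 11 concentrations in triplicate for 16 h. Beta-lactamase read as 460:530 nm ratio after 2 h RT substrate loading.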

[19] = TOX21_TR_RXR_BLA_Antagonist_Followup_viability: Viability Assessment in the Tox21 Thyroid Hormone Receptor beta Retinoid X Receptor alpha (RXRa) Antagonism Beta-lactamase (BLA) Follow-Up Assay (AID 2283979; active = hit-call score of the fitted dose curve at least 0.9, where 1 is the maximum)
How it was run: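 RXRa-bla HEK293T cells (2,500/well, phenol red-free DMEM, 2% charcoal-stripped FBS) were attached 5 h, then exposed to compounds at 11 concentrations in triplicate for 16 h at 37C. Viability measured by CellTiter-Glo ATP luminescence, bidirectional fitting versus DMSO.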

Measured: AC50

Retinoic acid receptor RXR-alpha (Homo sapiens), sequence (P19793 whole entry, looked up): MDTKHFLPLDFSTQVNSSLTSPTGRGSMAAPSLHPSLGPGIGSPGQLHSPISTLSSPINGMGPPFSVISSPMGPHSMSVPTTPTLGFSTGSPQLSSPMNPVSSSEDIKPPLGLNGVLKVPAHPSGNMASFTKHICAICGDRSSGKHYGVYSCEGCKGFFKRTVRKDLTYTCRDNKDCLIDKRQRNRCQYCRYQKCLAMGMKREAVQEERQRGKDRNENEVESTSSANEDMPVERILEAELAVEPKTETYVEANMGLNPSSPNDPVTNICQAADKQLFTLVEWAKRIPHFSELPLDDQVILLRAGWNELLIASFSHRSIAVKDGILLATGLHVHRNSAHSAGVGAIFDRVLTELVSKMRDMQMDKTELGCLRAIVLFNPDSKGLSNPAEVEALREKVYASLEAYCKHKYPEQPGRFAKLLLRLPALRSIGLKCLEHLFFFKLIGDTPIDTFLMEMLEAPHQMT
THRB (gene 7068), sequence (P10828 whole entry, looked up, the tested form may be a part): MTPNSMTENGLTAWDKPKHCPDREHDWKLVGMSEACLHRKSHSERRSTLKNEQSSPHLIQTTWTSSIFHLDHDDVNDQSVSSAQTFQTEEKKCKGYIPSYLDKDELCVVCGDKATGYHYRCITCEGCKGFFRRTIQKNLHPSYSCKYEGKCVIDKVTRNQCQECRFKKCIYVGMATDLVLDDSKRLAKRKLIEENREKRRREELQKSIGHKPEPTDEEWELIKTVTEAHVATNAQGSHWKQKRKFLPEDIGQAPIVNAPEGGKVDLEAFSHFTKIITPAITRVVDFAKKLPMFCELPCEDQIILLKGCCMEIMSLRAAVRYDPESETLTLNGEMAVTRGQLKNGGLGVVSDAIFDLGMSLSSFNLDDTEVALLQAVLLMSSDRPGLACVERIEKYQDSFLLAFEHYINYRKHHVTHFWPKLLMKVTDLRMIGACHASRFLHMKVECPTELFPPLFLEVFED
THRA (gene 7067), sequence (P10827 whole entry, looked up, the tested form may be a part): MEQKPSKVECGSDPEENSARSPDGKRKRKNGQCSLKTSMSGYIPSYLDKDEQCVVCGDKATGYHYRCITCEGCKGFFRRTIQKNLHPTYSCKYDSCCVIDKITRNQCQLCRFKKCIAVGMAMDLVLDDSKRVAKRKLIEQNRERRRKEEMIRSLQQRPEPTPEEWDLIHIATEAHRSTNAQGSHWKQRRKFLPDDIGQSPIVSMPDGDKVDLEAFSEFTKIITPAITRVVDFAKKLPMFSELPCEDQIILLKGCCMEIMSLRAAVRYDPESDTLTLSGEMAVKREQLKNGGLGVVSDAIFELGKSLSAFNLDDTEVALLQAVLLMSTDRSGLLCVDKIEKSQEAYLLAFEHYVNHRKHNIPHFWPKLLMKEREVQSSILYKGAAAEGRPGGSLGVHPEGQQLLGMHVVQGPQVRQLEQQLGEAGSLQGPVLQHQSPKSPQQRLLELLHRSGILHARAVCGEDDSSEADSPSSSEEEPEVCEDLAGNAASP

Cc1cc(NC(=O)C(=O)O)cc(C)c1Oc1ccc(O)c2c1CCC2
active: THRA (gene 7067) 3.53 nM | THRB (gene 7068) [1] 84.8 nM | THRB (gene 7068) [2] 2.27 nM | [3] 21600 nM

CCCCCCCCCCC
inactive: THRA (gene 7067) | THRB (gene 7068) [1] | THRB (gene 7068) [2] | [3] | [4]

CCOC(=O)C(C)(C)Oc1ccc(Cl)cc1
inactive: [5] | [6] | [7] | [8] | [9] | [10] | [11] | [12] | [13] | [14] | [15]

Nc1nc(N)c2nc(CNc3ccc(C(=O)N[C@@H](CCC(=O)O)C(=O)O)cc3)cnc2n1
inactive: [16] | [17] | [18] | [19]

O=c1[nH]cc(F)c(=O)[nH]1
inactive: [19]
